L3MBTL1 block = blocks human L3MBTL1. AlphaScreen L3MBTL1–H3K9me1 peptide binding. Q9Y468. 230,000 compounds, 0.66% hits. Potency, µM (highest dose often 57.1 µM), for the others: at the top dose activity, negative = inhibition, most hits filed as inhibitors; further: on the % scale 0 is the no-effect control and ±100 the full control effect; nearly all actives have a fitted effect of over 60% in size
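First, the protein-peptide complex forms for 30 min at room temperature (L3MBTL1 50 nM, biotinylated H3K9me1 peptide 75 nM). Next, compounds are pin-transferred and incubated 30 min. Finally, AlphaScreen beads are added and read after 30 min.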
G9a inh = inhibitors of human histone lysine methyltransferase G9a. G9a H3K9 monomethylation, AlphaScreen, 2 h. Potency, µM (highest dose often 102 µM), for inactives: at the top dose activity, negative = inhibition, most hits filed as inhibitors. 350,000 compounds, 8.8% hits; further: on the % scale 0 is the no-effect control and ±100 the full control effect; nearly all actives have a fitted effect of over 75% in size
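Readings reflect AlphaScreen signal from monomethyl-H3K9 antibody detection. HMT at 20 nM; substrate b-H3K9 500 nM; cofactor SAM 20 uM; 2 h RT reaction; compounds tested as titrations in qHTS with 15 min preincubation.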
GLS inh = blocks human kidney-isoform glutaminase activity; 410,000 compounds, 0.21% hits; AID 624170; GLS enzymatic activity, qHTS titration; Potency, µM (doses to about 45.5 µM), without a hit: top-dose activity change, negative = inhibition, usual class: inhibitors; O94925; further: on the % scale 0 is the no-effect control and ±100 the full control effect
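Human kidney-isoform GLS in 45 mM KH2PO4 pH 8.2, 0.02% Tween-20, with compound, started with 1mM L-Glutamine (added stock). Glutamate oxidase/HRP/Amplex red coupled fluorescence read at start and after 30 min at RT.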
BAZ2B block = BAZ2B (human) inhibition | AlphaScreen BAZ2B-H3K14Ac peptide displacement | Potency, µM (doses to about 114 µM), inactives show at the top dose activity change, negative = inhibition, most hits filed as inhibitors | 360,000 compounds, 4.4% hits | AID 504333; further: on the % scale 0 is the no-effect control and ±100 the full control effect; nearly all actives have a fitted effect of over 60% in size
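AlphaScreen luminescence quantifies BAZ2B engagement of H3K14Ac peptide; the protein and biotinylated peptide are both at 50 nM final, buffer PBS pH 7.4 with 0.01% Tween-20, all steps at room temperature.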
JMJD2A Tudor inh = inhibitors of human JMJD2A Tudor domain; O75164; AlphaScreen JMJD2A-Tudor / H3K4me3 peptide binding; Potency, µM (doses to about 114 µM), for inactives: top-dose activity change, negative = inhibition, hits mostly inhibitors; 390,000 compounds, 4.4% hits; AID 504339; further: on the % scale 0 is the no-effect control and ±100 the full control effect; nearly all actives have a fitted effect of over 50% in size
HP1b chromo inh = HP1-beta chromodomain-methylated histone interaction inhibition | AID 540317 | 390,000 compounds, 0.56% hits | Potency, µM (doses to about 114 µM), for inactives: top-dose activity change, negative = inhibition, actives largely listed as inhibitors | AlphaScreen HP1-beta / biotin-H3K9me3 peptide binding; further: nearly all actives have a fitted effect of over 70% in size
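HP1-beta protein (50 nM final) preincubated 30 min at room temperature with biotinylated H3(1-18)K9me3 peptide (50 nM) in PBS pH 7.4, 0.01% Tween-20, then compound added for 30 min. AlphaScreen streptavidin donor/nickel chelate acceptor beads (10 ug/mL final), 30 min dark, luminescence read.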
An asterisk follows results filed as active; [ ] = another dose, or the depositor's remark. Shown are actives, neighbours in structure and some others; about 10% of the full set was active somewhere. The call rests on the fitted dose curve; in most records, active means well fitted curve in the direction sought with a large enough effect; inconclusive means small, poorly fitted or top-dose-only effect, or another doubt; inactive means no such curve, though single readings can be large; an effect the other way counts as inactive or inconclusive. Potency means the concentration at half of the fitted maximal effect.

Screening CCOC(=O)/C(=N/Nc1ccccc1)c1csc(Nc2ccccc2)n1 returned G9a inh inconclusive, GLS inh 7.6%, BAZ2B block inconclusive, JMJD2A Tudor inh inconclusive and HP1b chromo inh -18.0%.
`CN(CCOc1ccccc1)CC(O)COc1ccccc1` (stereo not given) gave G9a inh inconclusive, GLS inh 7.2%, BAZ2B block -4.9%, JMJD2A Tudor inh -8.1% and HP1b chromo inh 12.9%.
Cc1nnc(NC(=O)CCSCCC(=O)Nc2nnc(C)s2)s1 was read as L3MBTL1 block inconclusive, G9a inh 50.1µM*, GLS inh inconclusive, BAZ2B block 50.1µM*, JMJD2A Tudor inh 50.1µM* and HP1b chromo inh -16.6%.
CCN(CC)S(=O)(=O)c1ccc(C(=O)NCc2n[nH]c(=S)n2-c2ccc(Cl)c(Cl)c2)cc1 was read as G9a inh 15.8µM*, GLS inh inconclusive, BAZ2B block -36.9%, JMJD2A Tudor inh -30.5% and HP1b chromo inh 1.2%.
CCC(Sc1nnc2c3ccccc3n(CC)c2n1)C(=O)Nc1ccc(NC(C)=O)cc1 (stereo not given) was read as G9a inh -46.1%[59 µM], GLS inh -24.9%, BAZ2B block -8.7%, JMJD2A Tudor inh -13.4% and HP1b chromo inh 8.5%.
`Cc1ccc(S(=O)(=O)NCc2n[nH]c(=S)n2C)cc1` gave L3MBTL1 block 5.8%, G9a inh 31.6µM*, GLS inh 21.2%, BAZ2B block 5.6%, JMJD2A Tudor inh 7.94µM* and HP1b chromo inh 22.7%.
Screening O=C1NC(c2ccccc2)=C(c2ccc3ccccc3n2)C(c2ccncc2)N1 (stereo not given) returned L3MBTL1 block 1.4%, G9a inh 50.1µM*, GLS inh -3.6%, BAZ2B block 0.9%, JMJD2A Tudor inh -23.3% and HP1b chromo inh 8.2%.
Screening O=C(NN=C1CCCCCCC1)C(=O)NC1CCCCC1 returned L3MBTL1 block -5.7%, G9a inh -1.5%[59 µM], GLS inh 13.6%, BAZ2B block -0.6%, JMJD2A Tudor inh -10.6% and HP1b chromo inh 21.6%.
Screening CC(/C=C/c1ccco1)=N\NC(=O)c1cc(C)[nH]n1 returned L3MBTL1 block inconclusive, G9a inh 50.1µM*, GLS inh 8.0%, BAZ2B block -9.3%, JMJD2A Tudor inh -26.1% and HP1b chromo inh 13.8%.
For O=C(Nc1cccc(F)c1)/C(=C\c1cccnc1)NC(=O)c1ccco1 the results were L3MBTL1 block 7.3%, G9a inh -2.3%, GLS inh 1.7%, BAZ2B block -9.0%, JMJD2A Tudor inh 2.0% and HP1b chromo inh 33.4%.
Screening CCCOc1ccc(N2C(=O)CC(N(CCc3ccc(OC)cc3)C(=O)c3cccc(F)c3)C2=O)cc1 (stereo not given) returned L3MBTL1 block -1.0%, G9a inh 44.7µM*, GLS inh -1.5%, BAZ2B block 4.1%, JMJD2A Tudor inh -28.9% and HP1b chromo inh 11.8%.
Screening COC(=O)c1nc(NC(=O)c2cc(OC)c(OC)c(OC)c2)n[nH]1 returned G9a inh 11.2µM*, GLS inh -7.9%, BAZ2B block inconclusive, JMJD2A Tudor inh -6.2% and HP1b chromo inh 48.6%.
`CC(C)c1ccc2[nH]c(O)c(N=NC(=O)c3cccc(S(=O)(=O)Nc4ccccc4Cl)c3)c2c1` gave L3MBTL1 block -3.5%, G9a inh -24.5%, GLS inh 18.8%, BAZ2B block 2.2%, JMJD2A Tudor inh -10.8% and HP1b chromo inh 8.9%.
For O=C(NCc1nnc(SCC(=O)N2CCC(Cc3ccccc3)CC2)o1)c1ccccc1F the results were L3MBTL1 block 7.5%, G9a inh 44.7µM*, GLS inh -3.8%, BAZ2B block -4.9%, JMJD2A Tudor inh -23.6% and HP1b chromo inh 12.3%.
For O=C(NCC(c1ccc2c(c1)OCO2)N1CCOCC1)c1c(F)cccc1F (stereo not given) the results were G9a inh -7.4%[59 µM], GLS inh -6.7%, BAZ2B block -1.5%, JMJD2A Tudor inh -11.0% and HP1b chromo inh 4.0%[57 µM].

Source: PubChem
